Source: ChEMBL document CHEMBL1201862, “PubChem BioAssay data set” (2004)
Among all 310,000 compounds or so, about 11,000 (3.5%) were called active. Another 8% or so got no clear call; they are omitted. The rule behind the calls is not given here. Many of the other results were omitted from the sample, so actives are more common in it than they were.

The molecules below were run against Nuclear receptor ROR-gamma (Mus musculus) (UniProt P51450) (assay: VP16 counterscreen qHTS for inhibitors of ROR gamma transcriptional activity.).
Format: functional

Nuclear receptor ROR-gamma (Mus musculus), sequence (P51450 whole entry): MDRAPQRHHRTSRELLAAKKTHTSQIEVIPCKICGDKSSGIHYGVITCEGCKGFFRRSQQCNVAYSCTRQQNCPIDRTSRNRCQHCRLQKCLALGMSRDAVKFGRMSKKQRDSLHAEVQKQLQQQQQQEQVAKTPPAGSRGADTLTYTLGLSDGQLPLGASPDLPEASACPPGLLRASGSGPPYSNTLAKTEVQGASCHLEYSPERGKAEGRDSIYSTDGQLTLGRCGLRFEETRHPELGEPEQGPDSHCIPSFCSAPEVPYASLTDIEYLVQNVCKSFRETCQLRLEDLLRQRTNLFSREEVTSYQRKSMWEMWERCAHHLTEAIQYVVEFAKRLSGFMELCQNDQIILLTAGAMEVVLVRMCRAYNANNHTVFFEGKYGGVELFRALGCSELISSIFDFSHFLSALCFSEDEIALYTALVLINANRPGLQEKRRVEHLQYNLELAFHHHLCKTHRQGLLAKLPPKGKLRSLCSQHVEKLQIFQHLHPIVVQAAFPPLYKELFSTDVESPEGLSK

| SMILES | Potency |
| --- | --- |
| Cl[Te]1(Cl)OCCO1 | 3.55 µM (active) |
| CNc1ccc2oc(C[C@@H]3OC4(CC[C@@H]3C)O[C@H](C(C)C(=O)c3ccc[nH]3)[C@H](C)C[C@H]4C)nc2c1C(=O)O (some centres not stated) | 631 µM (active) |
